Results as given in PubChem BioAssay AID1662 (Broad Institute, 2009).
The campaign covered roughly 300,000 compounds. About 4,000 (1.3%) were called active. The list comes from a sample in which actives are over-represented; it also holds similar structures and randomly drawn compounds. A number with no mark means an inactive call.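 How the source made its calls: active means mean replicate score, as percent of positive control median, at least 50; inconclusive means mean below 50 but one replicate at or above 50; inactive means mean and every replicate below 50.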

Assay: kanamycin survival loss of SKKanGAS strain – BacTiter-Glo luminescence, streptokinase expression inhibitor project, primary screen (AID 1662);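 further: strain carries kanamycin resistance gene driven by streptokinase promoter and grows in 40 µg/ml kanamycin; loss of luminescence reflects streptokinase promoter inhibition or plain growth inhibition; 0% = median of DMSO wells and 100% = positive control at its reference dose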
Conditions: S. pyogenes SKKanGAS, kanamycin growth, 6 h, at 7.5 µM, hits give high values

Row | SMILES | inhibition
1 | NC(=O)Cn1cc(/C=N\NS(=O)(=O)c2ccccc2)c2ccccc21 | -0.681%
2 | O=C(Nc1ccccc1F)c1ccc2c(c1)OCO2 | 2.8%
3 | CC(=C1C(=O)c2ccccc2C1=O)N1CCN(c2ccccn2)CC1 | 1.02%
4 | CCOC(=O)c1ccc(-c2ccc(C(=O)Nc3cccnc3)o2)cc1 | 3.97%
5 | Oc1ccc(Br)cc1/C=N/Nc1ccccn1 | 106% (active)
6 | CC1CCc2[nH]c3ccc(C(=O)N(C)CC(=O)Nc4cccc(F)c4)cc3c2C1 (stereo not given) | -8.76%
7 | COc1ccc(CCNC(=O)C(=O)Nc2ccc3nc4n(c(=O)c3c2)CCCCC4)cc1OC | 58.4% (active)
8 | COc1ccc(N2CCN(C(C)=C3C(=O)c4ccccc4C3=O)CC2)cc1 | 0.489%
9 | NS(=O)(=O)c1ccc(NC(=S)NC(=O)c2cccc(Br)c2)cc1 | 0.49%
10 | Cn1cccc1C(C#N)c1ccccc1C#N (stereo not given) | 0.367%
11 | COc1cc(/C=N/Nc2nc3ccccc3s2)ccc1O | -7.58%
12 | COc1ccc(S(=O)(=O)N2CCCCC2)cc1NC(=O)c1cc([N+](=O)[O-])ccc1N1CCOCC1 | 12.2%
13 | CN(C)Cc1ccc(F)cc1Sc1cc(Cl)ccc1Cl | -3.54%
14 | CCOC(=O)N1CCN(c2cc(C)c([N+](=O)[O-])cc2F)CC1 | 15.6%
15 | COc1ccc(Oc2cn[nH]c2-c2ccc(OC)cc2O)cc1 | 13.6%
16 | Oc1ccccc1C1=NN(c2ccccc2)C(c2ccccc2)C1 (stereo not given) | 93.5% (active)
17 | COCC1CCN(C(=O)C2CCC(=O)N(CC3CCCCC3)C2)CC1 (stereo not given) | -1.21%
18 | Cc1ccc(-c2csc(N3CCN(c4cc5c(cc4Cl)nc(-c4ccncc4)n5CCOCCO)CC3)n2)cc1 | 47.5%
19 | C/C(=N\NC(=O)c1cccc([N+](=O)[O-])c1)c1cccnc1 | -2.34%
20 | COc1ccc(Cl)cc1N(CC(=O)N1CCCCC1)S(C)(=O)=O | -8.05%
21 | Fc1ccccc1CNC(=S)Nc1ccc(Cl)cc1 | 18%
22 | CCN(CC)c1ccc(S(=O)(=O)N2CCCCC2)cc1NC(=O)C1=COCCO1 | -12%
23 | CCOc1cc(N2CCOCC2)c(OCC)cc1NC(=O)C1=NN(c2cccc(C)c2)C(=O)CC1 | 54% (active)
24 | CCOCC(=O)Nc1ncc(S(=O)(=O)c2ccc([N+](=O)[O-])cc2)s1 | -0.334%

Row | SMILES | inhibition
25 | CCOc1ccccc1Nc1ccc2nonc2c1[N+](=O)[O-] | -0.208%
26 | O=C(N/N=C/c1ccccc1O)C1CCCC1 | 73.1% (active)
27 | CCN1CCN(C(c2cccnc2)c2cc(Cl)c3cccnc3c2O)CC1 (stereo not given) | 28.1%
28 | CSCCNC(=O)c1ccc2nc(Cc3ccccc3F)oc2c1 | 2.77%
29 | C#CCNC(=O)C1=C[C@@H](c2ccccc2)[C@H](CCCO)[C@@H](OCC)O1 | 0.924%
30 | O=C(COC(=O)c1ccccc1Br)Nc1nnc(-c2ccccc2)o1 | 72.3% (active)
31 | CCCCn1c(CCCNC(=O)CC)nc2ccccc21 | -0.548%
32 | COc1c(N2CCN(C(=S)Nc3ccccc3F)C(C)C2)c(F)cc2c(=O)c(C(=O)O)cn(C3CC3)c12 (stereo not given) | 104% (active)
33 | O=C(CCc1nnc2ccc(NCc3ccco3)nn12)Nc1cc(F)ccc1F | -0.213%
34 | CCCCc1nc(NCCN)c(C#N)c2c1CSC(C)(C)C2 | -15.3%
35 | Clc1cccc(N=C2NN=C(c3ccc4c(c3)OCCO4)CS2)c1 | 21.6%
36 | Cc1ccc(S(=O)(=O)c2ccc(Cl)cc2)cc1S(=O)(=O)NC(C(=O)O)C(C)C (stereo not given) | 0.0508%
37 | O=C(c1ccco1)N1CCN(C(=O)c2cc(-c3ccccc3F)no2)CC1 | 63.3% (active)
38 | CN(C(=O)CN1C(=O)NC(C)(CCc2ccccc2)C1=O)c1ccccc1 (stereo not given) | -1.34%
39 | CCCc1cc(=O)n2[nH]c(C)c(-c3ccc(Cl)cc3)c2n1 | 53.5% (active)
40 | CCOc1cc(NC(=O)CCl)c(OCC)cc1NC(C)=O | -2.78%
41 | NC(N)=N/N=C/c1ccc(OCc2ccc(Cl)cc2Cl)cc1 | 50.8% (active)
42 | CCCCSc1nc2c(c(=O)n1CC)SC(C)C2 (stereo not given) | -4.67%
43 | CC(=O)c1ccc(N2CCN(C(=O)CCNC(=O)Cn3ccc4ccccc4c3=O)CC2)cc1 | 0.0785%
44 | CC(C)(C)c1ccc(C(=O)NCCn2c(N)c(C#N)c3nc4ccccc4nc32)cc1 | 8.82%
45 | NC(=O)C1CC(=O)N(c2ccc(OCC(=O)NCc3ccccc3)cc2)C1 (stereo not given) | 1.49%
46 | O=C(Cc1ccc(S(=O)(=O)N2CCOCC2)s1)NCCOc1ccccc1F | 2.98%
47 | CC1(C)SC2C(NC(=O)COc3ccccc3)C(=O)N2C1C(=O)O (stereo not given) | 102% (active)
48 | CCCCCCOc1ccc(OC(=O)c2cccnc2)cc1 | -1.41%

Row | SMILES | inhibition
49 | O=C(Cc1c(F)cccc1Cl)N1CCN(C(=O)c2ccco2)CC1 | -1.63%
50 | CC(C)Oc1ccc(S(=O)(=O)N2CCOCC2)cc1NC(=O)C1CSC2(C)CCC(=O)N12 (stereo not given) | 12%
51 | CCOC(=O)c1cc(-c2ccc(F)cc2)n(CC(=O)NCc2ccccn2)c1C | -1.39%
52 | Cc1[nH]n(-c2ccc(Cl)cc2)c(=O)c1/C=N/n1c(C)nc2ccccc2c1=O | 69.1% (active)
53 | COCCCNC(=O)CSc1nc2ccc(N3CCOCC3)cc2c(=O)n1CCc1ccccc1 | 34.6%
54 | O=C(O)c1ccccc1NC(=S)NC(NC(=O)c1ccccc1[N+](=O)[O-])C(Cl)(Cl)Cl (stereo not given) | -2.95%
55 | CO/N=C/CC(=O)c1ccc(OC)cc1 | -3.09%
56 | CC(C)Cn1c(CCC(=O)O)ccc1-c1cccs1 | -8.87%
57 | COc1ccc(C(=O)Nc2ccc(C3(C#N)CCCC3)cc2)cc1OC | 0.181%
58 | Cc1cc(C(=O)OCC(=O)NCc2ccco2)c(C)n1-c1ccccc1 | 2.24%
59 | COc1cc2ccccc2cc1C(=O)Nc1nc(C)c(C(C)=O)s1 | -5.23%
60 | CN(C)c1nc(=Nc2cccc(Cl)c2)ss1 | 53.2% (active)
61 | CCOC(=O)CC(NC(=O)C1c2ccccc2Oc2ccccc21)c1ccc(C)cc1 (stereo not given) | 5.34%
62 | Cc1cc(C(=O)N2CCC(C(=O)O)CC2)c(C(F)(F)F)o1 | -3.49%
63 | O=C(CSc1nc(O)c(Cc2ccccc2)c(=O)[nH]1)Nc1nc2c(s1)CCCC2 | 28.8%
64 | COc1ccc(-c2oc3ncn(Cc4ccco4)c(=N)c3c2-c2ccc(OC)cc2)cc1 | 55% (active)
65 | COc1cccc(/C=N/Nc2cc(C)nc(-c3ccccc3O)n2)c1O | 64.5% (active)
66 | CCN1C(=O)[C@H]2[C@@H](c3ccc(-c4ccc(F)cc4)cc3)N[C@@](Cc3ccccc3)(C(=O)OC)[C@H]2C1=O | 9.27%
67 | CC1Cc2cc(/C(O)=C3\C(=O)C(=O)N(Cc4cccnc4)C3c3ccccc3F)ccc2O1 (stereo not given) | 12.9%
68 | COCc1cc(=O)n2[nH]c(C)c(-c3ccccc3)c2n1 | -14.5%
69 | COCCN(C(=O)COC(=O)Cc1cccc(OC)c1)c1c(N)n(Cc2ccccc2)c(=O)[nH]c1=O | -1.12%
70 | Nc1nc(NC(=O)/C=C/c2ccc(F)cc2)nn1-c1ccccc1 | 76.1% (active)
71 | CCC(C)C(=O)Nc1cc([N+](=O)[O-])ccc1Cl (stereo not given) | -5.67%
72 | COc1ccc(NC(=O)CN2C(=O)CSc3ccc(S(=O)(=O)N4CCC(C)CC4)cc32)cc1 | 10.8%

Row | SMILES | inhibition
73 | CCn1cc(C(=O)NCCO)c(=O)c2cc(F)c(N3CCN(C)CC3)cc21 | 1.21%
74 | COc1ccccc1C1C(C(N)=O)=C(C)Nc2nc(CCCO)nn21 (stereo not given) | -3.27%
75 | COc1ccccc1/C=N/Nc1nc(C)c(C(C)=O)s1 | -9.03%
76 | COC(=O)N/N=C/c1cn(CCCOc2ccc(C)cc2)c2ccccc12 | 8.83%
77 | CCCn1c(C2CCCN2c2nc(-c3ccc(C)cc3)cs2)nc2cc(Cl)c(N3CCCCC3)cc21 (stereo not given) | 9.01%
78 | CCOc1ccccc1NC(=O)Cn1nnc(C(=O)NCc2cccs2)c1N | -0.164%
79 | COc1cc2nc(CN(C)Cc3ccc(F)cc3)[nH]c(=O)c2cc1OC | 16.4%
80 | O=C(c1ccc(F)cc1)C1CCN(Cc2cn[nH]c2-c2ccccc2)CC1 | -0.535%
81 | O=C(N/N=C/c1cc([N+](=O)[O-])ccc1O)/C(=C\c1cccs1)NC(=O)c1ccccc1 | 83.5% (active)
82 | Cc1cc(C)cc(C(=O)NC(CC(N)=O)c2ccc(N3CCC(N4CCCCC4)CC3)c([N+](=O)[O-])c2)c1 (stereo not given) | -2.72%
83 | O=C1CCCc2c1nc(-c1cccc(Cl)c1)n2O | -3.24%
84 | COc1ccc(S(=O)(=O)N2CCOCC2)cc1C(=O)Nc1nc2ccccc2s1 | 1.7%
85 | O=[N+]([O-])c1ccc(S(=O)(=O)Nc2cccc(-c3ccc(N4CCCC4)nn3)c2)cc1 | 0.0506%
86 | CCCCCCc1cc2cc(-c3nnc(-c4ccccc4)o3)c(=O)oc2cc1O | 62% (active)
87 | Cc1ccc(S(=O)(=O)c2c(COC(=O)c3cccc(Cl)c3)c(-c3ccccc3)nn2C)cc1 | -28.6%
88 | Cc1nc(Cl)cc(N/N=C/c2ccccc2)n1 | -4.1%
89 | COc1ccc(OC)c(S(=O)(=O)Nc2cccc(-c3ccc4nncn4n3)c2)c1 | -5.29%
90 | Cc1nc(COc2cc3oc(=O)cc(C)c3cc2Cl)cs1 | -7.93%
91 | O=C(CSc1nc2ccccc2c(=O)[nH]1)Nc1nc(-c2ccc(Br)cc2)cs1 | 4.78%
92 | Cc1sc2nc(SCC(N)=O)n(C)c(=O)c2c1C | -2.36%
93 | O=C(N/N=C/c1cc(Br)c(O)c([N+](=O)[O-])c1)C(O)(c1ccccc1)c1ccccc1 | 4.7%
94 | CCCCCn1c(SCCC(C)C)nc2c1c(=O)[nH]c(=O)n2C | 26.4%
95 | CCOCCCNc1nc(-c2ccccc2)nc2ccccc12 | -2.19%
